Measured values taken from PubChem BioAssay AID504332 (National Center for Advancing Translational Sciences (NCATS), 2011).
Screen size: about 350,000 compounds; about 31,000 (8.9%) were called active. Another 15% or so got no clear call; they are omitted. Only a selection was taken, and actives are over-represented in it overall. A number with no mark means an inactive call. The call rests on the fitted dose curve; in most records, active means well fitted inhibition curve with a large enough effect; inconclusive means small, poorly fitted or top-dose-only effect; inactive means no such curve, though single readings can be large or run the other way.

target: Histone-lysine N-methyltransferase EHMT2 (Homo sapiens) (UniProt Q96KQ7); test: qHTS Assay for Inhibitors of Histone Lysine Methyltransferase G9a; conditions: G9a H3K9 monomethylation, AlphaScreen, 2 h; series mostly up to 59 µM; activity, negative = inhibition: at the top concentration; further: nearly all actives have a fitted effect of over 75% in size
Sequence (Q96KQ7 913-1193 limits assumed): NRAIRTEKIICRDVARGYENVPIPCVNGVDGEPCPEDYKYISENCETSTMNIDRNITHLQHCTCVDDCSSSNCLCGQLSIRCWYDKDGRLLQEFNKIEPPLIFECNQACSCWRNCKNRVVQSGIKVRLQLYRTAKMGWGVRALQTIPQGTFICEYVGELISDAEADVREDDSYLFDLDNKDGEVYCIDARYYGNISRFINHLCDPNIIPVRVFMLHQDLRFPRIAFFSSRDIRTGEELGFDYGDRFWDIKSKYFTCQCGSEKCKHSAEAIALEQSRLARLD
Summary of the method: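 Quantitative HTS format: methyltransferase activity on a biotin-tagged H3K9 peptide is measured by AlphaScreen, using a rabbit anti-monomethyl-H3K9 antibody with streptavidin donor and anti-IgG acceptor beads. Final levels are 20 nM enzyme, 500 nM peptide, 20 uM SAM; 2 h RT.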
On the % scale 0 is the no-effect control and ±100 the full control effect; potency means the concentration at half of the fitted maximal effect.

| Compound | activity, negative = inhibition | Potency |
| --- | --- | --- |
| Cc1nc2nc(SCC(=O)Nc3cccc(F)c3)[nH]c2cc1Br | -6.53% [at 102 µM] |  |
| O=C1c2ccccc2-c2ncnc3c(N4CCOCC4)cc(N4CCOCC4)c1c23 |  | 50.1 µM (active) |
| CC(=O)c1cccc(NC(=S)N2CCCC2)c1 | 9.21% [at 102 µM] |  |
| Cc1nn(CC(=O)O)c(=O)c2cc3cc(F)ccc3n12 | 38.6% |  |
| CCCCc1ccc(NC(=O)CN2C(=O)NC(Cc3ccccc3)C2=O)cc1 (stereo not given) | 4% [at 102 µM] |  |
| CC(C)(COC(=O)Nc1ccccc1)COC(=O)Nc1ccccc1 | -24.1% [at 2.33 µM] |  |
| COc1ccc2[nH]c3ccc(OC)cc3c2c1 |  | 50.1 µM (active) |
| CCc1cccc(NC(=O)COC(=O)C2CCN(c3ccc(C(F)(F)F)cn3)CC2)c1 | 10.8% [at 0.501 µM] |  |
| COc1cccc(-c2ccc3c(c2)S(=O)(=O)c2cccc(C(=O)O)c2C3=O)c1OC | -17.9% [at 0.501 µM] |  |
| COc1cccc(NC(=O)c2ccccc2N(Cc2ccccc2)S(C)(=O)=O)c1 | 19.2% [at 0.501 µM] |  |
| CC(OC(=O)CCCOc1ccccc1)C(=O)Nc1ccc(Cl)cn1 (stereo not given) | 34.7% [at 102 µM] |  |
| COc1ccccc1C(=O)NCC(=O)NCCSc1ccc(Br)cc1 | 2.21% |  |
| COc1ccc(-c2noc(CCC(=O)N(C)c3ccccc3C)n2)cc1 | 7.21% |  |
| COc1cc(C(=O)N2CCN(C(=O)COc3cccc(C)c3)CC2)cc(OC)c1OC | 3.42% |  |
| COc1ccc(-c2cn3c(n2)sc2cc(C(=O)Nc4ccccc4F)ccc23)cc1 | 5.43% |  |
| CC1(C)NC(=O)N(CCOc2cccc(Oc3ccccc3)c2)C1=O | 2.99% |  |
| O=C(Nc1cccc(Cl)c1N1CCOCC1)c1cccnc1 | 49.1% [at 102 µM] |  |
| Cc1ccc(OCC(=O)NCCCNC(=O)c2ccco2)cc1C | 21% [at 102 µM] |  |
| CCc1ccc(Nc2n[n+](-c3ccccc3)c(-c3cccc(Cl)c3Cl)s2)cc1 | 10.7% [at 2.33 µM] |  |
| COc1ccccc1CSc1nc2ccccc2[nH]1 | 13.9% |  |
| COc1ccc(-c2onc(C)c2C)cc1S(=O)(=O)NCC1CCN(Cc2cccc(F)c2)CC1 | 1.76% |  |
| CC(C)Sc1nnc([C@H](Cc2ccccc2)NC(=O)OC(C)(C)C)o1 |  | 35.5 µM (active) |
| Cc1nc2sc(C)c(C)n2c(=O)c1S(=O)(=O)NCCc1ccc(Cl)cc1 | -7.89% |  |
| Nc1ccc(N=Nc2ccccc2Cl)c(N)n1 |  | 28.2 µM (active) |

| Compound | activity, negative = inhibition | Potency |
| --- | --- | --- |
| COc1ccc(-c2c3c(=O)n(C)c(=O)n(C)c3c3c(C)nc4ccccc4n23)cc1 | 7.67% |  |
| CCN(CC)S(=O)(=O)c1ccc(N2CCOCC2)c(NC(=O)C2CSC3(C)CCC(=O)N23)c1 (stereo not given) | 7.95% [at 102 µM] |  |
| CN(C(=O)Cn1nnc(-c2ccc(F)cc2)n1)C1CCS(=O)(=O)C1 (stereo not given) | 14.1% [at 12.7 µM] |  |
| CC1CCCN(c2csc3ccc(F)cc3c2=O)C1 (stereo not given) | -8.07% |  |
| CCCCc1cc(=O)oc2cc(C)cc(OCc3nn[nH]n3)c12 | 17.7% |  |
| CCOC(=O)C1CCN(C(=O)COc2cccc3ccccc23)CC1 | 9.04% [at 12.7 µM] |  |
| C=CCn1c(SCc2csc(C)n2)nc2scc(-c3ccc(C)o3)c2c1=O |  | 10 µM (active) |
| Clc1ccc(N/N=C/c2cccs2)nn1 |  | 35.5 µM (active) |
| CC(=O)OC(COc1ccc(F)cc1)Cn1cnc2ccccc21 (stereo not given) | 5.88% [at 102 µM] |  |
| O=[N+]([O-])/C=C/c1ccc2c(ccn2Cc2ccccc2)c1 |  | 31.6 µM (active) |
| CCOc1ccc2[nH]c(=O)c(CN(Cc3nnnn3Cc3ccccc3)CC3CCCO3)cc2c1 (stereo not given) | -25.1% [at 102 µM] |  |
| O=C(CN1CCN(c2ccccn2)CC1)Nc1ccc(Br)cc1 | 9.66% [at 102 µM] |  |
| COc1ccc(S(=O)(=O)Nc2ccc3cn[nH]c3c2)cc1[N+](=O)[O-] | -20.9% [at 12.7 µM] |  |
| O=C(Nc1ccccc1N1CCCC1)c1ccc(F)c(S(=O)(=O)N2CCOCC2)c1 | -5.62% [at 0.501 µM] |  |
| Cc1ccc(NC(=S)N(CCCN2CCC(C)CC2)Cc2ccco2)cc1 | -33.9% [at 102 µM] |  |
| CCOC(=O)c1ccccc1CN1C(=O)c2ccccc2S1(=O)=O | 28.8% [at 102 µM] |  |
| O=C(c1ccccc1)c1ccc(OCC(O)CN2CCCC2)cc1 (stereo not given) | -37.2% [at 102 µM] |  |
| O=C(CSc1nccn1Cc1ccc(F)cc1)NCc1ccccc1 | -3.68% |  |
| CC1Cc2ccccc2N1S(=O)(=O)c1cccc(C(=O)NCC(c2ccco2)N2CCCC2)c1 (stereo not given) |  | 39.8 µM (active) |
| O=c1oc(/C=C/c2ccccc2)nc2ccccc12 | 15% [at 102 µM] |  |
| Fc1cccc(Cl)c1CSc1ccc(-c2ccco2)nn1 |  | 31.6 µM (active) |
| CCOc1ccc(Nc2oc(/C=C/c3ccc(F)cc3)nc2C#N)cc1 | -0.0635% |  |
| O=C(NCCc1c[nH]c2ccccc12)C1CCN(Cc2ccc(Br)cc2)CC1 | -6.03% |  |
| Cc1ccc(C)c(NC(=O)COC(=O)CSc2ccccc2)c1 | 0.0476% [at 12.7 µM] |  |

| Compound | activity, negative = inhibition | Potency |
| --- | --- | --- |
| CCOc1ccc(S(=O)(=O)N(CC(=O)NCCSCc2ccc(C)cc2)c2ccccc2)cc1 | 0.479% |  |
| CCCOc1ccc(C2c3c(-c4ccccc4O)n[nH]c3C(=O)N2Cc2cccnc2)cc1 (stereo not given) | -1.26% |  |
| COc1ccccc1N1CCN(C(=O)c2ccc(S(=O)(=O)N3CCCCC3)cc2)CC1 | -28.9% [at 12.7 µM] |  |
| O=C(O)CSC(NC(=O)c1cccnc1)(C(F)(F)F)C(F)(F)F |  | 14.1 µM (active) |
| COc1ccc(CNC(=O)c2cc3c(-c4ccccc4F)nn(C)c3s2)c(OC)c1 | 3.86% |  |
| COc1cc(C(=O)OCC(=O)N(CC(C)C)C2CCS(=O)(=O)C2)ccc1OCC(C)C (stereo not given) | -31.5% [at 102 µM] |  |
| COc1ccc(NC(=O)CN(C)C(=O)c2n[nH]c3ccccc23)cc1 | -20.6% [at 102 µM] |  |
| CCOC(=O)CNC(=O)CSc1nnc(COc2ccc(Cl)cc2)n1CC |  | 20 µM (active) |
| CCOc1ccccc1/C=N/Nc1nc2ccccc2o1 | 15.2% [at 102 µM] |  |
| Nc1nnnn1/N=C/c1cccs1 | -13.1% |  |
| Cc1ccc(Cl)cc1NC(=O)CCC(=O)N1CC(C)Sc2ccccc21 (stereo not given) | -4.93% |  |
| COc1cccc(CNCc2ccc3c(c2)OCO3)c1 |  | 22.4 µM (active) |
| COC(=O)[C@H](C)[C@H]1C[C@]1(C)[C@H](NC(=O)OCc1ccccc1)c1ccccc1 | 29.2% [at 102 µM] |  |
| Cc1nc2nc3c(cn2n1)C(=O)CC(c1ccccc1)C3 (stereo not given) |  | 56.2 µM (active) |
| Cc1cccc(N2CCN(C(=O)CCn3c(=O)c4cccn4c4cccnc43)CC2C)c1 (stereo not given) | -36% |  |
| COc1ccc(CCNC(=O)CCCn2c(=O)c3ccccc3n(Cc3ccc(C)cc3)c2=O)cc1OC |  | inactive |
| COc1ccc(CCN2C(=O)c3oc4cc(C)cc(C)c4c(=O)c3C2c2ccccc2F)cc1OC (stereo not given) | 5.08% |  |
| COc1cc(NC(=O)COC(=O)CSc2ccc3ccccc3c2)c(C)cc1[N+](=O)[O-] | -14.8% |  |
| COc1ccc(CC(=O)Nc2nnc3n2CCS3)cc1OC |  | 12.6 µM (active) |
| O=C(C1CCN(S(=O)(=O)c2cnc[nH]2)CC1)N1CCN(Cc2ccc3c(c2)OCO3)CC1 | -12% [at 12.7 µM] |  |
| COc1ccc(C(=O)N(Cc2ccccc2)c2ccc(C)cc2)cc1S(=O)(=O)N1CCOCC1 | 8.07% [at 0.501 µM] |  |
| CCCOc1ccc(NC(=O)CC2C(=O)N(C)C(=S)N2Cc2ccc3c(c2)OCO3)cc1 (stereo not given) | -3.34% |  |
| Cc1ccc2c(c1)c1c(c(=O)n(-c3ccccc3)c(=O)n1CC(=O)c1ccc(Cl)cc1)n2C | -28.8% |  |
| Brc1ccccc1C1N=C(c2ccccc2)NO1 (stereo not given) |  | 50.1 µM (active) |

| Compound | activity, negative = inhibition | Potency |
| --- | --- | --- |
| CC(=O)Nc1ccc(C(=O)N(C2=NC(C)CS2)c2ccc(Cl)cc2)cc1 (stereo not given) | 16% [at 102 µM] |  |
| COCCn1c(C)cc(C(=O)COC(=O)/C=C/c2cccc(OC)c2)c1C |  | 44.7 µM (active) |
| Cc1cc(C)n(-c2ccc(C(=O)O)cc2[N+](=O)[O-])n1 | -35.8% [at 102 µM] |  |
| Cc1cc(NC(=O)C(C)SCC(=O)Nc2ccccc2N2CCCCC2)no1 (stereo not given) | -46.6% [at 102 µM] |  |
| CC(=O)Nc1ccc(NC(=O)c2ccc3c(c2)C(=O)N(c2ccccc2C)C3=O)cc1 |  | 39.8 µM (active) |
| COc1ccccc1NC(=O)/C=C/C(=O)O | -38.1% [at 102 µM] |  |
| C=CCn1c(SCC(=O)Nc2ccc(NC(C)=O)cc2)nc2sc(C)c(C)c2c1=O | 8.2% [at 12.7 µM] |  |
| COCCN(Cc1ccco1)C(=O)Cn1ncc2c([nH]c3ccccc32)c1=O | -4.69% |  |
| COc1cc(C(=O)NCCc2csc3nc(-c4ccccc4C)nn23)cc(OC)c1OC | 38.2% |  |
| CC(O)COc1ccccc1 (stereo not given) | 25.5% |  |
| Cc1cccc(OCC(=O)NCCCNC(=O)c2ccccn2)c1 | 15.8% [at 102 µM] |  |
| Cc1ccc(Cl)cc1N1CCN(C(=O)c2cccn3c(=O)c4cc(Cl)ccc4nc23)CC1 | 23.6% |  |
| COc1ccc(N2C(=O)CNC2=S)cc1 | -12.5% |  |
| Cc1ccc(S(=O)(=O)NCCSc2ccccc2)cc1[N+](=O)[O-] | -13.4% |  |
| COc1ccccc1CN1CC2(CCN(S(=O)(=O)c3ccccc3)CC2)C1 | 8.67% [at 12.7 µM] |  |
| CSc1cccc(NC(=O)CN2C(=O)CCc3cc(S(=O)(=O)N4CCCCC4)ccc32)c1 | -38.2% |  |
| CCOC(=O)c1c(C)[nH]c(CCC(=O)NCCCN2CCN(c3cccc(Cl)c3)CC2)c1C | 1.4% |  |
| O=C(Nc1ccccc1)Nc1ccccc1C(=O)NCc1ccco1 | 0.665% [at 12.7 µM] |  |
| O=C(COc1ccc(Cl)cc1)NC(=S)Nc1ccccc1N1CCOCC1 | 1.64% [at 102 µM] |  |
| CCc1ccccc1NC(=O)c1ccc2nc(CCc3ccccc3)oc2c1 | -8.22% |  |
| COc1ccccc1C(=O)COC(=O)CSCC(=O)Nc1cc(C)on1 | -33.7% [at 102 µM] |  |
| COc1ccc(-c2csc(NC3OC(=O)c4ccccc43)n2)cc1 (stereo not given) | 0.895% |  |
| O=C(/C=C/c1ccco1)NC(=S)N1CCCCC1 |  | 70.8 µM (active) |
